The entries come from a sample that favours hits as a whole.
ROC1-CUL1 inh – human ROC1-CUL1 E3 ligase inhibition. P62877+Q13616. inhibition, % at 10 µM. in vitro K48 di-Ub FRET, acceptor:donor ratio, 45 min. AID 1347404. actives 0.6% (n = 140,000); in the data active means inhibition above about 25%
Numbers without * were called inactive.

SMILES	ROC1-CUL1 inh
CCOCC(=O)Nc1ccccc1C(=O)O	103*
COc1ccc(C2c3[nH]c4ccccc4c3CCN2Cc2ncc(C)[nH]2)cc1C (centres undefined)	8
CC(C)C(C(=O)O)N1C(=O)/C(=C\c2ccco2)SC1=S (centres undefined)	102*
CSc1ccc2c(c1)C(N1CCN(CCCn3c(=O)[nH]c4ccccc43)CC1)Cc1ccccc1S2 (centres undefined)	4
O=C1C(=C2SCCS2)CC/C1=C\c1ccco1	73*
CC(=O)c1c(O)ccc2c1[C@@H]1OC(=O)C[C@@H]1O2	98*
C=CCNC(=O)N1CCC(N2CCCC(C(=O)NC3CC3)C2)CC1 (centres undefined)	7
COC(=O)[C@H]1O[C@H](c2ccccc2)O[C@H]1c1ccccc1	2
C=CCn1c(Sc2nc3c(C(=O)OCC)nnn3c3ccccc23)nnc1-c1ccccc1	5
COc1ccc(CC(=O)NCc2nc(-c3ccc(NC(=O)Cc4ccccc4)cc3)oc2C)cc1	5
CCOC(=O)c1sc(SC)c(C#N)c1O	-2
COc1ccc(C(=O)c2coc3c2C(=O)C(=O)C(Br)=C3)cc1	102*
O=C(O)CSc1cccnc1Sc1ccc(Cl)cc1	5
CCNc1nc(NCC)n2c(=S)[nH]nc2n1	3
CCOc1cc[n+](CC)c(-c2ccccc2)n1	0
N=C1/C(=C\c2ccc(OC(=O)c3ccc(F)cc3)c(Cl)c2)C(=O)N=C2SC(c3ccco3)=NN12	13
O=C1C(=O)N(c2ccccn2)C(c2ccccc2Cl)C1C(=O)c1ccccc1 (centres undefined)	29*
O=C(NCc1coc(-c2ccccc2)n1)C1CCC(=O)N(CCN2CCOCC2)C1 (centres undefined)	-1
CC(C)CCNC(=O)/C=C/c1ccc(Cl)c(Cl)c1	-3
CN(C)c1ccc(C2C(C(=O)c3ccccc3)C(=O)C(=O)N2c2ccc(Cl)cc2)cc1 (centres undefined)	-2
O=C1CCC(CCC(=O)N(CC2CCC2)CC2CCCO2)(Cc2ccc(Cl)cc2)N1 (centres undefined)	5
CC1C(=NC(=S)NCCN2CCOCC2)C(=O)N(c2ccccc2)N1C (centres undefined)	1
CCN(CC)CC(C)OC(=O)COc1ccccc1 (centres undefined)	1
COc1ccc(OC)c(-c2csc(N3CCC(C(N)=O)CC3)n2)c1	-1
CCOC(=O)C1=NN(c2ccccc2)C(=O)/C1=C\c1ccc(F)cc1	6
SMILES	ROC1-CUL1 inh
CCO[C@H]1[C@H](NC(=O)c2cccnc2)c2ccccc2C12CCN(C(=O)c1cnn(C(C)C)c1)CC2	6
CCOc1cc(/C=C2/C(=O)NN(c3ccc(C(=O)OC)cc3)C2=O)cc(Br)c1OC(C)=O	19
COc1ccc(OC)c2c(OC)c3ccccc3c(OC)c12	52*
C/C(=N/NC(=O)C1CC1c1ccccc1)c1ccccc1 (centres undefined)	12
C=CCn1c(CNc2ccccc2)nnc1SC(C)C(=O)N/N=C/c1ccc(N(CC)CC)cc1 (centres undefined)	-2
O=C1S/C(=C\c2ccc(Cl)cc2)C(=O)N1Cc1ccccc1	3
COc1ccc(-c2[nH]nc3c2C(c2cc(I)cc(I)c2O)C(C#N)C(=N)O3)cc1 (centres undefined)	28*
COc1ccc(C(=O)NNC(=O)c2ccc(Cl)cc2Cl)cc1[N+](=O)[O-]	4
O=C(C1CCC1)N1CCc2onc(-c3ccc(Cl)cc3)c2C1	-5
CCOc1ccc(OCC)c(N2C(=O)NC(=O)/C(=C\c3ccc(OCC#N)cc3)C2=O)c1	2
CCc1csc(CNC(=O)c2ccc(N(C)Cc3ccn[nH]3)nc2)n1	8
O=C1S/C(=C\c2cccc(OCc3ccccc3Cl)c2)C(=O)N1c1ccccc1	2
O=C(O)C(Cc1ccccc1)NS(=O)(=O)c1cccs1 (centres undefined)	-1
COc1ccc(C(=O)Nc2ccc3c(c2)C(=O)N(C2CCCCC2)C3=O)cc1	11
Cc1c(C(=O)O)cccc1-c1ccc(CC2=NC(=O)N(c3cccc(Cl)c3)C2=O)o1	-3
Cc1cccc(OCCCOc2c(Cl)cc(Cl)cc2/C=C2\C(=O)NN(c3ccccc3)C2=O)c1	7
COC(=O)CCCC(=O)N(C)CC1CCCN(CCc2ccc(OC)cc2)C1 (centres undefined)	0
CCOc1cc(/C=C2/SC(=S)N(C(CCC(=O)O)C(=O)O)C2=O)ccc1O (centres undefined)	14
CC1=NN(c2ccc(S(N)(=O)=O)cc2)C(=O)/C1=C\c1ccc(N(C)C)cc1	7
Cc1ccnc(NC(=O)Cc2cccs2)c1	-8
CN(C)CCC1c2ccccc2S(=O)(=O)C(CCN(C)C)c2ccccc2S1(=O)=O (centres undefined)	10
FC(F)(F)c1cc(-c2cccs2)nc2sc3c(=S)nc[nH]c3c12	3
COc1ccc(/C=N/Nc2nc3c(s2)CCCC3)cc1	55*
CCC(C)N1C(=O)S/C(=C/c2ccc(-c3cc(C(=O)O)ccc3Cl)o2)C1=O (centres undefined)	15
CCOc1cc(/C=C2\C(=O)NC(=O)N(c3ccc(C45CC6CC(CC(C6)C4)C5)cc3)C2=O)c(Br)cc1O	91*
SMILES	ROC1-CUL1 inh
Cc1cccc(OCC(=O)NC(C)C(=O)N/N=C/c2ccc(OCc3c(C)cc(C)cc3C)cc2)c1 (centres undefined)	12
C=CCc1cc(/C=C2\SC(=O)N(CC(=O)Nc3ccccc3C)C2=O)cc(OC)c1OC	0
Cc1ccc(C)n1-c1ccc(CC(=O)O)cc1	67*
C=CCc1cc(/C=c2/sc3n(c2=O)C(c2cccc(OC)c2OCC)C(C(=O)OCC)=C(C)N=3)cc(OC)c1O (centres undefined)	-11
O=C1NN(c2cccc(Cl)c2)C(=O)/C1=C/c1cccs1	12
O=[N+]([O-])c1ccc2[nH]c(O)c(N=Nc3ccccc3[N+](=O)[O-])c2c1	1
Cc1ccc2cc(C3=C/C(=C/c4ccc(N5CCOCC5)o4)C(=O)O3)ccc2c1	96*
COc1cc(C)ccc1OCc1nc(C(=O)N2CCc3ccccc3C2)co1	2
CCC(=O)N1c2ccccc2C(C)(c2ccccc2)CC1(C)C (centres undefined)	3
O=C1OC(c2ccccc2)=N/C1=C/c1cccc(OC(=O)c2cccs2)c1	-2
COCC(=O)NC1CC(=O)N(CCCc2ccccc2)C1 (centres undefined)	11
N#C/C(=C/c1ccc([N+](=O)[O-])o1)C(=O)O	73*
Cc1cc(-c2ccc(S(=O)(=O)Nc3ccc(Cl)cc3C)cc2)on1	-6
NC(=O)N=Nc1c(O)[nH]c2ccc(Br)cc12	10
Oc1ccc2c(c1)c(-c1ccccc1)nn2-c1ccccc1	-2
O=S(=O)(Nc1ccc(O)c(Sc2ncn[nH]2)c1)c1ccccc1	0
O=C1N(Cc2cccc(F)c2F)CCCC1(O)CNCC1CCCCC1 (centres undefined)	11
C=CCn1c(C(NC(=O)c2ccc(C)cc2)C(C)C)n[nH]c1=S (centres undefined)	-1
COc1cccc(CCNC2CCN(c3ccc(C(=O)NC4CCCC4)cc3)CC2)c1	8
C=C(C)Cn1c(SCC(=O)Nc2cccc(Cl)c2)nc2sc3c(c2c1=O)CCCC3	-8
CC(=O)Nc1ccc(N2N=C(C)CC2=O)cc1	28*
O=C(O)CCCOc1ccccc1-c1ccccc1	7
CC(C)c1ccc2c(c1)[C@@H]1C=CC[C@@H]1[C@H](c1ccc(S(=O)(=O)N3CCOCC3)cc1)N2	31*
CN(C)c1cc[n+](Cc2ccccn2)cc1	0
